Reference: PubChem BioAssay (NCATS)
Values joined by “and” are separate entries in the source; they are usually repeats but may differ in a detail not shown here. Equal entries are not always repeated. Inconclusive results are not listed. Active and inactive are the calls of the source. Unless noted, the call rests on the fitted dose curve.

target: Bile acid receptor (Homo sapiens) (UniProt Q96RI1); assay: qHTS assay for small molecule antagonists of farnesoid X receptor signaling (AID 588526); conditions: HEK293T FXR-UAS-bla, beta-lactamase ratio, antagonist mode; series mostly up to 76.7 µM; activity change, negative = inhibition: at the top concentration; further: on the % scale 0 is the no-effect control and ±100 the full control effect
In short: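 Concentration-response titrations were fitted to the Hill equation for half-maximal inhibition and maximal response, with data normalised to 50 uM chenodeoxycholic acid and DMSO control wells. Cells: FXR-UAS-bla HEK293T, dialyzed FBS.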

Bile acid receptor (Homo sapiens), sequence (Q96RI1 whole entry, looked up): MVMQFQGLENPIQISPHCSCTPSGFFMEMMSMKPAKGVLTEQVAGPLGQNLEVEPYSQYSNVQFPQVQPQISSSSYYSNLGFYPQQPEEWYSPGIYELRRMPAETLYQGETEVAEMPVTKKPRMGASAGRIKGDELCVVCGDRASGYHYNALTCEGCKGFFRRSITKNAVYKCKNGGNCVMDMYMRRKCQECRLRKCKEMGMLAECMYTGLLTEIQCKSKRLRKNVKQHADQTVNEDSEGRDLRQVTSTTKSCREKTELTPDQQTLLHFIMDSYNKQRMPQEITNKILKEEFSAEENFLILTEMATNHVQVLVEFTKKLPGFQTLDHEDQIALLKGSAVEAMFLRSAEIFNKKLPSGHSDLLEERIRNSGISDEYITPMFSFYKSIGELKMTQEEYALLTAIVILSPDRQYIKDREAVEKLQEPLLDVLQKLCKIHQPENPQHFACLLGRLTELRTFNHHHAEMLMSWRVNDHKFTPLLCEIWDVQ

SMILES	outcome	activity change, negative = inhibition
CCCCNC(=O)NS(=O)(=O)c1ccc(C)cc1	inactive	
CC(C)(Oc1ccc(CCNC(=O)c2ccc(Cl)cc2)cc1)C(=O)O		-2.8% (inactive)
O=c1[nH]c(=O)n([C@H]2C[C@H](O)[C@@H](CO)O2)cc1Br		-13.6% (inactive)
CCCCOCCOCCOCc1cc2c(cc1CCC)OCO2		5.45% (inactive)
CN=C(NC#N)NCCSCc1nc[nH]c1C		4.07% (inactive)
NC(=Nc1ccccc1)Nc1ccccc1	inactive	

target: Glucocorticoid receptor (Homo sapiens) (UniProt P04150); assay: qHTS assay for small molecule agonists of glucocorticoid receptor signaling (AID 588532; active means well fitted curve in the direction sought with a large enough effect in the signal ratio, with a control signal flat; the % refers to the signal ratio; further: potency means the concentration at half of the fitted maximal effect;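 on activation: 100% = dexamethasone at 0.1 µM and 0% = DMSO only wells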); conditions: HeLa MMTV-bla, beta-lactamase ratio, agonist, 18 h; activation: stronger effect = higher value, percent of dexamethasone control, DMSO zero
In short: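 Titration series, up to 92 uM, applied to GRE-bla HeLa cells for 18 h at 37 C. Detection by CCF4 FRET substrate after 2 h at RT.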

Glucocorticoid receptor (Homo sapiens), sequence (P04150 whole entry, looked up): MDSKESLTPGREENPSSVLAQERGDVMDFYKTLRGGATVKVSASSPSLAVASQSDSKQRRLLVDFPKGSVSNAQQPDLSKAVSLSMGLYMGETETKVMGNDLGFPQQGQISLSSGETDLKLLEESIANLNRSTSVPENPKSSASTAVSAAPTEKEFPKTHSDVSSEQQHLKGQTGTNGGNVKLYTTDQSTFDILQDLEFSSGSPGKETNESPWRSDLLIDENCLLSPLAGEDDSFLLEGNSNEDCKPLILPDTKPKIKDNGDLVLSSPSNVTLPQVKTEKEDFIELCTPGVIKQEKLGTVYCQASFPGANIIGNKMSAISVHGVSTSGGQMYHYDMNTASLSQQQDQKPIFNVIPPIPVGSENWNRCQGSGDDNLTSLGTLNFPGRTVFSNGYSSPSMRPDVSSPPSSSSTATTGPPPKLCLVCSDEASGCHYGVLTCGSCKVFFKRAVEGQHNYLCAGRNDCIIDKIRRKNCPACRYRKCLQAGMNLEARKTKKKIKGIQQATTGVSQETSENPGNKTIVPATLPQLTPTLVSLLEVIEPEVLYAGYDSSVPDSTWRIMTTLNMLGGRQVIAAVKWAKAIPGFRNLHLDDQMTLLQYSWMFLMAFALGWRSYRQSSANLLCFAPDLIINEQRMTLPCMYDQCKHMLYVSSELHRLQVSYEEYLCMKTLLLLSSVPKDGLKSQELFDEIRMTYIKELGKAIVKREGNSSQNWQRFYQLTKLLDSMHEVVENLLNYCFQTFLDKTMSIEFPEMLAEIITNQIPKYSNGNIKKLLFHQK

SMILES	activation	Potency
CC(=O)[C@@]1(O)CC[C@H]2[C@@H]3CCC4=CC(=O)CC[C@]4(C)[C@H]3CC[C@@]21C	1.8% (inactive)	
CCCCNC(=O)NS(=O)(=O)c1ccc(C)cc1	-10.2% (inactive)	
COc1cc(Cc2cnc(N)nc2N)cc(OC)c1OC	-1.11% (inactive)	
C[C@]12CCC(=O)C=C1CC[C@@H]1[C@@H]2C(=O)C[C@@]2(C)[C@H]1CC[C@]2(O)C(=O)CO	-0.667% (inactive)	
COc1ccc(CN(CCN(C)C)c2ccccn2)cc1	-0.651% (inactive)	
C[C@]12C=CC(=O)C=C1CC[C@H]1[C@@H]3C[C@@H](O)[C@](O)(C(=O)CO)[C@@]3(C)C[C@H](O)[C@@]12F		0.112 µM (active)
CC(C)(Oc1ccc(CCNC(=O)c2ccc(Cl)cc2)cc1)C(=O)O	-5.13% (inactive)	
Nc1ncn([C@@H]2O[C@H](CO)[C@@H](O)[C@H]2O)c(=O)n1	-7.09% (inactive) and -13.7% (inactive)	
COC(=O)[C@H]1[C@H]2C[C@@H]3c4[nH]c5cc(OC)ccc5c4CCN3C[C@H]2C[C@@H](OC(=O)c2cc(OC)c(OC)c(OC)c2)[C@@H]1OC	4.47% (inactive)	
Cc1ccc(S(=O)(=O)NC(=O)NN2CCCCCC2)cc1	-1.16% (inactive)	

target: Glucocorticoid receptor (Homo sapiens) (UniProt P04150); assay: qHTS assay for small molecule antagonists of glucocorticoid receptor signaling (AID 588533; active means well fitted inhibition curve with a large enough effect in the signal ratio, with a control signal flat, not every such curve was filed as active; the % refers to the signal ratio;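 further: cells stimulated with 2 nM dexamethasone as agonist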; further: potency means the concentration at half of the fitted maximal effect; on activity change, negative = inhibition: on the % scale 0 is the no-effect control and ±100 the full control effect); conditions: HeLa MMTV-bla, GRE beta-lactamase ratio, antagonist mode, 18 h; series mostly up to 76.8 µM; activity change, negative = inhibition: at the top concentration
In short: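 Antagonist-mode qHTS: compound titrations added to GRE-bla HeLa cells, then dexamethasone 2 nM final; 18 h, 37 C. CCF4 FRET fluorescence normalized to dexamethasone and DMSO; IC50 from Hill fit.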

SMILES	Potency	activity change, negative = inhibition
CCCCNC(=O)NS(=O)(=O)c1ccc(C)cc1	inactive	
COc1cc(Cc2cnc(N)nc2N)cc(OC)c1OC		-2.32% (inactive)
C[C@]12CCC(=O)C=C1CC[C@@H]1[C@@H]2C(=O)C[C@@]2(C)[C@H]1CC[C@]2(O)C(=O)CO	28.2 µM (active)	
C[C@]12C=CC(=O)C=C1CC[C@H]1[C@@H]3C[C@@H](O)[C@](O)(C(=O)CO)[C@@]3(C)C[C@H](O)[C@@]12F		3.74% (inactive)
CC(C)(Oc1ccc(CCNC(=O)c2ccc(Cl)cc2)cc1)C(=O)O		19.3% (inactive)
Nc1ncn([C@@H]2O[C@H](CO)[C@@H](O)[C@H]2O)c(=O)n1	7.94 µM (active) and 5.62 µM (active)	
NC(=Nc1ccccc1)Nc1ccccc1	inactive	
COC(=O)[C@H]1[C@H]2C[C@@H]3c4[nH]c5cc(OC)ccc5c4CCN3C[C@H]2C[C@@H](OC(=O)c2cc(OC)c(OC)c(OC)c2)[C@@H]1OC		-20.3% (inactive)
Cc1ccc(S(=O)(=O)NC(=O)NN2CCCCCC2)cc1		-9.7% (inactive)

tested on: not listed separately; assay: qHTS assay for small molecule antagonists of peroxisome proliferator-activated receptor delta signaling (AID 588535; active means well fitted inhibition curve with a large enough effect in the signal ratio, with a control signal flat, not every such curve was filed as active; the % refers to the signal ratio;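 on max response: cells co-treated with a PPAR-delta agonist as stimulator during compound exposure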); conditions: HEK293T PPARd-UAS-bla, beta-lactamase FRET ratio, 18 h; 460 nm channel
In short: (§1)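 GeneBLAzer PPAR-delta-UAS-bla HEK293T cells in medium with 2% charcoal/dextran FBS were preincubated 5 hrs at 37 C, then given compounds, incubated 18 hrs at 37 C, and read by CCF4 beta-lactamase fluorescence; IC50 from Hill fits.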

SMILES	max response
CCCCNC(=O)NS(=O)(=O)c1ccc(C)cc1	-29.2% and 9.07%
COc1cc(Cc2cnc(N)nc2N)cc(OC)c1OC	38%
C[C@]12CCC(=O)C=C1CC[C@@H]1[C@@H]2C(=O)C[C@@]2(C)[C@H]1CC[C@]2(O)C(=O)CO	10.6%
NC(=O)N1c2ccccc2C=Cc2ccccc21	34.8%
COc1ccc(CN(CCN(C)C)c2ccccn2)cc1	15.1%
C[C@]12C=CC(=O)C=C1CC[C@H]1[C@@H]3C[C@@H](O)[C@](O)(C(=O)CO)[C@@]3(C)C[C@H](O)[C@@]12F	10.9%
O=c1[nH]c(=O)n([C@H]2C[C@H](O)[C@@H](CO)O2)cc1Br	-1.7%
CCCCOCCOCCOCc1cc2c(cc1CCC)OCO2	7.63%
CN=C(NC#N)NCCSCc1nc[nH]c1C	-4.23%
NC(=Nc1ccccc1)Nc1ccccc1	0.0144% and 57.9%
Cc1ccc(S(=O)(=O)NC(=O)NN2CCCCCC2)cc1	47.3%

target: Peroxisome proliferator-activated receptor delta (Homo sapiens) (UniProt Q03181); assay: as above; conditions: HEK293T PPARd-UAS-bla, beta-lactamase FRET ratio, 18 h; series mostly up to 76.7 µM; activity change, negative = inhibition: at the top concentration
In short: as §1

Peroxisome proliferator-activated receptor delta (Homo sapiens), sequence (Q03181 whole entry, looked up): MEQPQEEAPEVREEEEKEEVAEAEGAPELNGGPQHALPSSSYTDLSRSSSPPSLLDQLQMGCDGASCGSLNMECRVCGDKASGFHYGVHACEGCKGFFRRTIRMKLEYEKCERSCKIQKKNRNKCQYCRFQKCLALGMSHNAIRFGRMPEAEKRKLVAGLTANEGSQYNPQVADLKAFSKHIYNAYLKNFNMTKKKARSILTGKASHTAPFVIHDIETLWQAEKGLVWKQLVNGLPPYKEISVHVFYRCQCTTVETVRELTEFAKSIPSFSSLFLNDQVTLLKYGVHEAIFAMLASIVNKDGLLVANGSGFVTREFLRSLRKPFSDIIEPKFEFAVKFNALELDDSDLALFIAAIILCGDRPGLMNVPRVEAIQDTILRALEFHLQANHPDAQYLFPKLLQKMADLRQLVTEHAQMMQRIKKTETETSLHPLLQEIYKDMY

SMILES	outcome	activity change, negative = inhibition
CCCCNC(=O)NS(=O)(=O)c1ccc(C)cc1	inactive	
COc1cc(Cc2cnc(N)nc2N)cc(OC)c1OC		9.07% (inactive)
C[C@]12CCC(=O)C=C1CC[C@@H]1[C@@H]2C(=O)C[C@@]2(C)[C@H]1CC[C@]2(O)C(=O)CO		19% (inactive)
NC(=O)N1c2ccccc2C=Cc2ccccc21		17.7% (inactive)
COc1ccc(CN(CCN(C)C)c2ccccn2)cc1		-24.6% (inactive)
C[C@]12C=CC(=O)C=C1CC[C@H]1[C@@H]3C[C@@H](O)[C@](O)(C(=O)CO)[C@@]3(C)C[C@H](O)[C@@]12F		-0.372% (inactive)
O=c1[nH]c(=O)n([C@H]2C[C@H](O)[C@@H](CO)O2)cc1Br		-8.29% (inactive)
CCCCOCCOCCOCc1cc2c(cc1CCC)OCO2		-3.67% (inactive)
CN=C(NC#N)NCCSCc1nc[nH]c1C		1.39% (inactive)
NC(=Nc1ccccc1)Nc1ccccc1	inactive	
Cc1ccc(S(=O)(=O)NC(=O)NN2CCCCCC2)cc1		20.6% (inactive)

target: Peroxisome proliferator-activated receptor gamma (Homo sapiens) (UniProt P37231); assay: qHTS assay for small molecule agonists of peroxisome proliferator-activated receptor gamma signaling (AID 588536; active means well fitted curve in the direction sought with a large enough effect in the signal ratio, with a control signal flat, not every such curve was filed as active; the % refers to the signal ratio;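 further: 0% = DMSO basal wells and 100% = rosiglitazone at 2 µM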); conditions: HEK293 PPARg-UAS-bla, beta-lactamase ratio, 16 h, percent of rosiglitazone response, DMSO as zero; series mostly up to 76.7 µM; activation: at the top concentration
In short: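 GeneBLAzer PPAR-gamma-UAS-bla HEK293 cells in 1% charcoal/dextran-treated FBS medium were treated 16 h at 37 C with compounds. Beta-lactamase activity was read by CCF4 ratio (460/530 nm). Response was normalized to 2 uM rosiglitazone (100%) and DMSO, then Hill-fitted for EC50 and efficacy.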

Peroxisome proliferator-activated receptor gamma (Homo sapiens), sequence (P37231 whole entry, looked up): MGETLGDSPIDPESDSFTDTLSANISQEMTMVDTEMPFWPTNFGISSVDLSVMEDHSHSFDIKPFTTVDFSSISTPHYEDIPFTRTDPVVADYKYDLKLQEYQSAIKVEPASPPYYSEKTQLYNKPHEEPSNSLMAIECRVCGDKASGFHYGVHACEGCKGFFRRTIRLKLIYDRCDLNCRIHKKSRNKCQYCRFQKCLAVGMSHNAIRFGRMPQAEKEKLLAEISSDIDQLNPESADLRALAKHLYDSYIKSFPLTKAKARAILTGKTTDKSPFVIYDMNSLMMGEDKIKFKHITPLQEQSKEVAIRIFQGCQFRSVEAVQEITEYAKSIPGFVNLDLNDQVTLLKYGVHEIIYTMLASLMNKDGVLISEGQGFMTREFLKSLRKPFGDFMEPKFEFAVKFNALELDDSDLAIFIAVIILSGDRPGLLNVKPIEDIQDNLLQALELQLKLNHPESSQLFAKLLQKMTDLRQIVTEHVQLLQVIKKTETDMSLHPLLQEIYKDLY

SMILES	activation	outcome
CC(=O)Nc1nnc(S(N)(=O)=O)s1	-4.23% (inactive)	
O=C(O)CCCCCCCC(=O)O	4.69% (inactive)	
CCCCNC(=O)NS(=O)(=O)c1ccc(C)cc1		inactive
COc1cc(Cc2cnc(N)nc2N)cc(OC)c1OC	-1.94% (inactive)	
C[C@]12CCC(=O)C=C1CC[C@@H]1[C@@H]2C(=O)C[C@@]2(C)[C@H]1CC[C@]2(O)C(=O)CO	-2.81% (inactive)	
NC(=O)N1c2ccccc2C=Cc2ccccc21		inactive
COc1ccc(CN(CCN(C)C)c2ccccn2)cc1	-5.54% (inactive)	
C[C@]12C=CC(=O)C=C1CC[C@H]1[C@@H]3C[C@@H](O)[C@](O)(C(=O)CO)[C@@]3(C)C[C@H](O)[C@@]12F	10% (inactive)	
O=c1[nH]c(=O)n([C@H]2C[C@H](O)[C@@H](CO)O2)cc1Br	-1.15% (inactive)	
CCCCOCCOCCOCc1cc2c(cc1CCC)OCO2	6.34% (inactive)	
CN=C(NC#N)NCCSCc1nc[nH]c1C	2.91% (inactive)	
NC(=Nc1ccccc1)Nc1ccccc1		inactive
Cc1ccc(S(=O)(=O)NC(=O)NN2CCCCCC2)cc1	3.56% (inactive)	
